Test results as given in PubChem BioAssay (NCI).
About 83,000 compounds went through this panel and 20% of them were active in at least one assay; those are over-represented in the sample as a whole.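 Cell lines were cultured in 96-well plates, exposed to a single compound concentration, and assessed for percent growth 48 hours later.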 Values without a mark were called inactive. The source made the active and inactive calls. How the source made its calls: active means growth percent below 10; inactive means the rest.

How the values were obtained:
Assay in all cases: NCI-60 one-dose screen, 48 h (100 = growth as untreated, 0 = no growth, -100 = all killed)
Settings in all cases: 10 µM unless noted
SR leukemia = system: SR leukemia
RPMI-8226 leukemia = system: RPMI-8226 leukemia
OVCAR-8 ovarian = system: OVCAR-8 ovarian
OVCAR-5 ovarian = system: OVCAR-5 ovarian
OVCAR-4 ovarian = system: OVCAR-4 ovarian
SK-OV-3 ovarian = system: SK-OV-3 ovarian
IGROV1 ovarian = system: IGROV1 ovarian
OVCAR-3 ovarian = system: OVCAR-3 ovarian
HS 578T breast = system: HS 578T breast
NCI/ADR-RES ovarian = system: NCI/ADR-RES ovarian

SMILES	growth (SR leukemia)	growth (RPMI-8226 leukemia)	growth (OVCAR-8 ovarian)	growth (OVCAR-5 ovarian)	growth (OVCAR-4 ovarian)	growth (SK-OV-3 ovarian)	growth (IGROV1 ovarian)	growth (OVCAR-3 ovarian)	growth (HS 578T breast)	growth (NCI/ADR-RES ovarian)
CC(=O)C(CO)C(=O)Nc1ccccc1 (stereo not given)	94.8%	103%	109%	102%	98%	93.8%	105%	110%	118%	103%
COc1ccc(/C=C2\SC(=O)N(Cc3cc(=O)oc4ccc(OC)cc34)C2=O)cc1	69.6%	64.1%	95.4%	100%	63.6%	96.6%	98.1%	84.6%	103%	95.7%
O=C1Nc2ccccc2/C1=C/c1cn(CC(O)Cn2cc(/C=C3\C(=O)Nc4ccccc43)c3ccccc32)c2ccccc12 (stereo not given)	-2.94% (active)	-41.7% (active)	1.35% (active)	-34.2% (active)	-51.7% (active)	-38.2% (active)	-67.4% (active)	-85.1% (active)	-22.3% (active)	31.8%
O=P(OCCCl)(OCCCl)C(O)c1ccccc1Cl (stereo not given)	89.3%	110%	104%	107%	111%	104%	98.6%	96.8%	106%	109%
O=C(Nc1ccc(-n2cc(-c3ccncc3)c(-c3ccc(Cl)c(O)c3)n2)cc1)Nc1cc(C(F)(F)F)cc(C(F)(F)F)c1	-0.887% (active)	-25.7% (active)	18.2%	38.2%	26.5%	15%	23.4%	17.3%	-31.2% (active)	11.3%
Cc1nc(NC(=S)Nc2ccc(F)cc2)sc1C(=O)NNC(=S)Nc1ccc(F)cc1	81.6%	-16.8% (active)	87.4%	86.3%	42.8%	94%	51.7%	56.6%	72.4%	78.1%
COc1cc(Cn2ccc3c2-c2oncc2CC3)cc(OC)c1	24.1%	35.2%	49%	57%	61.7%	24.6%	26.2%	4.85% (active)	32.4%	-13.9% (active)
Cc1ccc(OCCn2ccc(=O)n(CCOc3ccc(Cl)cc3C(=O)c3cc(C)cc(C)c3)c2=O)cc1	19.7%	34.1%	70%	87.2%	47.3%	59.8%	61.4%	25.1%	37.2%	20.1%
COc1cc(CNC(=O)CCCC/C=C/C(C)C)ccc1OCc1nnc(Nc2ccccc2F)o1	67.3%	64.9%	45.2%	77.7%	0.691% (active)	48.6%	58.4%	68.3%	83.7%	43.3%
CC(C)CSc1nc(-c2ccc(F)cc2)c(C#N)c(N2CCCCC2)n1	84.3%	102%	94%	90.5%	97.1%	99.6%	104%	93%	99.4%	88.7%
N/C(=N\O)c1ccncc1	108%	110%	102%	102%	103%	106%	105%	105%	110%	102%
COc1nc(OC)nc(-c2cc(C(=O)c3ccc(Br)cc3)n3cc(C)cc(C)c23)n1	87%	76.4%	54.7%	102%	37.6%	53.9%	62.4%	34.5%	24.1%	58.7%
O=C(Nc1ccc(-n2cc(-c3ccncc3)c(-c3ccc(Cl)c(O)c3)n2)cc1)c1cc(C(F)(F)F)cc(C(F)(F)F)c1	23.9%	27.6%	65.4%	84.5%	70%	72.4%	70.5%	53.2%	-4.23% (active)	72.9%
